Screens: PubChem BioAssay, National Center for Advancing Translational Sciences (NCATS)
DT40 TDP1 CPT: DT40-hTDP1 cell growth loss with CPT; Potency, µM (top dose mostly 46.2 µM), for the others: at the highest dose activity change, negative = growth inhibition, most hits filed as inhibitors; hit rate 12% among 420,000; chicken DT40 Tdp1-/-;hTDP1 cells + 20 nM CPT, ATP luminescence, 48 h; further: nearly all actives have a fitted effect of over 55% in size
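Cell growth measured by CellTiter-Glo luminescence after a minimum 48 h, 37 C compound exposure with 20 nM CPT in Tdp1-knockout DT40 cells stably expressing hTDP1, seeded 400/well; qHTS titration format.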
TDP1 block: inhibitors of human tyrosyl-DNA phosphodiesterase TDP1 | Q9NUW8 | recombinant TDP1, AlphaScreen DNA substrate cleavage | Potency, µM (series often up to 130 µM), inactives show at the top dose activity change, negative = inhibition, usual class: inhibitors | hit rate 0.28% among 350,000; further: nearly all actives have a fitted effect of over 40% in size
Target sequence (Q9NUW8 whole entry, looked up): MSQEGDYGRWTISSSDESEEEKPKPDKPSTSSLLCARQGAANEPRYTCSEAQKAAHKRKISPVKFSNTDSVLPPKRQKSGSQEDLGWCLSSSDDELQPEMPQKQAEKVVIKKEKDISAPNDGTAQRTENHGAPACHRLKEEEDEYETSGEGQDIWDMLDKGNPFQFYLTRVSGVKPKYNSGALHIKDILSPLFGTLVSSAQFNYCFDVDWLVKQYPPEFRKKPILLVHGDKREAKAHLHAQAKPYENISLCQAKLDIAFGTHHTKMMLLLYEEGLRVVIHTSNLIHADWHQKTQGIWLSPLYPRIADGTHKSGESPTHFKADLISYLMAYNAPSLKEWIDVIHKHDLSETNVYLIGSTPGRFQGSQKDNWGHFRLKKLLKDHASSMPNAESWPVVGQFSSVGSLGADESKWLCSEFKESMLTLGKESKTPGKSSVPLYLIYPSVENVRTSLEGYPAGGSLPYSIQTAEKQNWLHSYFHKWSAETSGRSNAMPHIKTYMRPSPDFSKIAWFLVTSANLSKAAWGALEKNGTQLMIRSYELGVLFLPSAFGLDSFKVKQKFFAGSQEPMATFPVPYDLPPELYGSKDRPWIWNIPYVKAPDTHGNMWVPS
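AlphaScreen read-out: signal falls as enzyme removes the 3' tyrosine-FITC from a 5'-biotinylated DNA oligo (15 nM, 5 min, RT). Enzyme was E. coli-made recombinant Tdp1 at 1 nM, exposed to compound for 15 min beforehand; beads 10 ug/ml, 10 min.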
DT40 TDP1 no CPT: qHTS for Inhibitors of human tyrosyl-DNA phosphodiesterase 1 (TDP1): qHTS in cells in absence of CPT. DT40 Tdp1-/- hTDP1 cells, no CPT, ATP luminescence, 48 h. hit rate 15% among 420,000. Potency, µM (doses to about 46.2 µM), without a hit: top-dose activity change, negative = growth inhibition, most hits filed as inhibitors; further: nearly all actives have a fitted effect of over 55% in size
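Chicken DT40 Tdp1-/- cells complemented with human TDP1, screened without camptothecin (DMSO vehicle only), 400 cells/well. Compounds pin-transferred, cells incubated at 37 °C for at least 48 hr. Growth read as ATP-dependent luminescence (CellTiter-Glo, 30 min at RT).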
PLK1 PBD inh: inhibitors of human PLK1 polo-box domain binding; hit rate 2.8% among 360,000; P53350; Potency, µM, inactives show max response, negative = inhibition, hits mostly inhibitors; Plk1 PBD binding of FITC phosphopeptide, fluorescence polarization; AID 720504; further: series mostly up to about 57 µM; nearly all actives have a fitted effect of over 65% in size
VDR inh: inhibitors of human vitamin D receptor; VDR-SRC2-3 peptide fluorescence polarization, 2 h; Potency, µM, without a hit: max response, negative = inhibition, hits mostly inhibitors; hit rate 0.93% among 400,000; AID 504847
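Measured by FP: displacement of SRC2-3 coactivator peptide from VDR by library compounds, following a two-hour ambient incubation.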
KAT2A inh: inhibitors of human GCN5L2 histone acetyltransferase. Q92830. GCN5L2 HAT assay, ThioGlo1 CoA-SH fluorescence. Potency, µM (top dose mostly 58.9 µM), without a hit: top-dose activity change, negative = inhibition, actives largely listed as inhibitors. hit rate 0.21% among 390,000. AID 504327
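GCN5L2 (20nM final) in 50mM HEPES, 0.1mM EDTA pH 7.5, 0.01% Tween-20 was preincubated 15 min at room temperature with compound, then given ThioGlo1 (50uM), H3(1-25) peptide (75uM) and acetyl-CoA (70uM); CoA-thiol fluorescence (Ex340/Em540) was read at 0 and 20 min.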
The depositor's hits bear a star; ? = inconclusive; / = no result given; [ ] = remark or other dose. Hits are enriched below; roughly 18% of the tested compounds scored in any of these assays. The call rests on the fitted dose curve; in most records, active means well fitted curve in the direction sought with a large enough effect; inconclusive means small, poorly fitted or top-dose-only effect, or another doubt; inactive means no such curve, though single readings can be large; an effect the other way counts as inactive or inconclusive. On the % scale 0 is the no-effect control and ±100 the full control effect; potency means the concentration at half of the fitted maximal effect.

SMILES	DT40 TDP1 CPT	TDP1 block	DT40 TDP1 no CPT	PLK1 PBD inh	VDR inh	KAT2A inh
Cc1cc(Nc2ccccc2Cl)nc(-c2ccccc2O)n1	?	/	?	-10%	-7%	-26%
Cc1[nH]nc(N=CC2=C(O)CC(C)(C)CC2=O)c1-c1ccccc1	?	1%	16µM*	-13%	-6%	-1%
CCOC(=O)C1=C(CN2CCCCC2)NC(=O)NC1c1cc(C)ccc1C (stereo unspecified)	?	-3%	?	-7%	13%	-2%
COc1ccc(Cn2c(/C=C/c3ccccc3)nc3ccccc32)cc1	?	/	-27%	-5%	-13%	-14%
Brc1ccc2nc(-c3ccncc3)c(NC3CCCC3)n2c1	?	3%	-27%	3%	1%	-1%
COc1ccc(C(=O)CSc2nnc(Cn3nnc4ccccc43)n2C)cc1	-17%	3%	?	-10%	-7%	1%
COc1cccc(CN(C)C(=O)c2cccc(S(=O)(=O)N3CCN(c4ccccc4)CC3)c2)c1OC	18µM*	/	8.2µM*	-11%	10%	/
COC(=O)c1scc(-c2ccc(C)cc2)c1S(=O)(=O)N1CCN(c2ccc(C(C)=O)cc2)CC1	23µM*	8%	?	/	22%	-15%
O=C(NC(=S)Nc1ccc(S(=O)(=O)N2CCCCC2)cc1)c1ccc(Cl)cc1	16µM*	-8%	10µM*	-14%	-8%	-3%
CCCNC(=O)CC1Sc2ccccc2NC1=O (stereo unspecified)	-21%	8%	-3%	-5%	14%	-7%
COc1ccc(NC(=O)C(c2ccc(C(F)(F)F)cc2)n2c(=O)c(-c3ccco3)nc3ccccc32)cc1 (stereo unspecified)	?	/	?	-13%	/	/
CC(C)(C)OC(=O)NCc1ccc(NC(=O)c2nc[nH]c2C(=O)NCCN(CCNC(=O)c2[nH]cnc2C(=O)Nc2ccc(CNC(=O)OC(C)(C)C)cc2)CCNC(=O)c2[nH]cnc2C(=O)Nc2ccc(CNC(=O)OC(C)(C)C)cc2)cc1	?	0%	-19%	-1%	-14%	-6%
CC(=O)c1ccc(NC(=O)COC(=O)CCc2ccc(S(=O)(=O)N3CCOCC3)cc2)cc1	11%	5%	-4%	5%	-1%	-2%
c1ccc(-n2nnc3ccccc32)cc1	-20%	/	-22%	-7%	-16%	-10%
Cc1cc(NC(=O)CN2CCc3ccccc3C2)nc2c1c(=O)oc1ccccc12	21µM*	/	18µM*	-16%	-20%	-1%
COc1ccc(Cl)cc1-c1cc(C(=O)Nc2ccc(C)c(NS(C)(=O)=O)c2)[nH]n1	18µM*	/	21µM*	-13%	/	/
COc1ccc(NS(=O)(=O)c2ccc(Br)cc2)cn1	2%	4%	?	1%	8%	-4%
O=C(CSc1nc2c([nH]c3ccccc32)c(=O)n1-c1ccccc1F)Nc1cccc(Cl)c1	?	10%	21µM*	/	13%	-5%
CCOc1ccccc1CNC(=O)c1ccc(Cn2c(SCc3ccccc3)nc3cccnc32)cc1	?	3%	?	/	8%	-10%
CCN(CC)c1ncnc2scc(C3COc4ccccc4O3)c12 (stereo unspecified)	16µM*	-2%	?	1%	-21%	-6%
Cc1ccc(-n2c(SCc3ccccc3C)nc3[nH]ncc3c2=O)cc1C	?	8%	?	/	5%	-3%
CCCCn1c(N)c(N(CC(C)C)C(=O)COC(=O)C2(c3ccccc3)CC2)c(=O)[nH]c1=O	1%	/	-2%	-2%	-2%	-2%
NS(=O)(=O)c1ccc(CCNS(=O)(=O)c2cccc(C(=O)O)c2)cc1	1%	79µM*	1%	-15%	1%	2%
O=C(NCc1ccc(F)cc1)c1cccc2c1C(=O)c1ccc(N3CCC(N4CCCCC4)CC3)cc1S2(=O)=O	?	/	?	30%	/	/
c1ccn2cc(-c3ccc4c(c3)OCCO4)nc2c1	15µM*	5%	26µM*	-7%	13%	-8%
SMILES	DT40 TDP1 CPT	TDP1 block	DT40 TDP1 no CPT	PLK1 PBD inh	VDR inh	KAT2A inh
CN1CCN(C(=O)c2ccc3c(=O)n(Cc4ccc(Cl)cc4)c(=S)[nH]c3c2)CC1	21µM*	2%	?	-10%	1%	-1%
CCCCCC(=O)N1C[C@H](n2cc(C3CC3)nn2)[C@@H](O)C[C@@H]1c1ccc(OC)cc1	5%	/	-10%	2%	/	/
Nc1nc(NCCc2ccc(O)cc2)nc2nc(-c3ccco3)nn12	15µM*	13%	12µM*	/	?	11%
OC(c1nc2ccccc2[nH]1)C(O)c1nc2ccccc2[nH]1 (stereo unspecified)	10%	/	-22%	0%	-13%	-1%
CCOC(=O)c1c(NC(=O)CSc2nnc(C)s2)sc2c1CCC(C)C2 (stereo unspecified)	?	0%	21µM*	-7%	7%	-17%
COc1ccc(S(=O)(=O)N2CC=C(C(=O)NC3CCCC3)CC2)cc1	?	5%	?	30µM*	-24%	-4%
COc1ccc(-c2noc(N3CCC(C(=O)N4CCN(c5cccc(OC)c5)CC4)CC3)n2)cc1	6.5µM*	5%	3.3µM*	/	8%	-23%
Nc1ccn([C@@H]2O[C@H](COS(=O)(=O)O)[C@@H](O)[C@H]2O)c(=O)n1	9.2µM*	2%	1.8µM*	1%	0%	0%
Cc1cc(/C=C/c2c(C)cnc3ccccc23)ccc1N(C)C	8.9µM*	/	8.9µM*	/	/	/
O=C(NCCO)c1nc(C(=O)c2ccccc2)c2ccccc2n1	23µM*	3%	?	-4%	15%	-1%
COc1cc(C2Sc3ccccc3NC3=C2C(=O)OC3)cc(OC)c1OC (stereo unspecified)	16µM*	3%[56.1 µM]	?	-7%	-2%	3%
Cc1cccc(C(=O)Nc2nnc(-c3ccncc3)o2)c1	-22%	10%	-5%	-4%	-1%	-2%
COc1ccc2c(c1)-c1ccccc1S(=O)(=O)N2C	?	6%	?	2%	21%	-17%
CCCn1c(=O)c2sccc2n2c(CCCC(=O)NC3CCN(Cc4ccccc4)CC3)nnc12	-21%	4%	-21%	-10%	23%	1%
COc1ccc(C(=O)Nc2ccc3nc(N4CCC(C)CC4)cc(C)c3c2)cc1	23µM*	3%	16µM*	/	-5%	-24%
Cc1nn(-c2ccccc2)c(Cl)c1/C=N/NC(=O)c1cccc(S(=O)(=O)N2CCCC2)c1	-28%	4%	10µM*	-15%	-19%	-8%
CC(C)(C)c1ccc(C(=O)N2CCC(=O)N([C@H](COCc3ccccc3)Cc3ccccc3)CC2)cc1	?	/	?	0%	/	/
CCc1ccc(-c2csc(NC(=O)C3=NN(c4ccccc4)C(=O)CC3)n2)cc1	?	5%	26µM*	-12%	-16%	-9%
COc1ccc(CN(CCC(c2ccc(F)cc2)C2CCOC(C)(C)C2)C(=O)c2ccco2)cc1 (stereo unspecified)	21µM*	-3%	16µM*	-2%	-9%	-19%
O=c1cc(-c2ccc(O)cc2)oc2ccc3ccccc3c12	?	32µM*	16µM*	6%	4%	-9%
O=[N+]([O-])c1ccc(NCCNS(=O)(=O)c2ccccc2)cc1	-8%	8%	?	-6%	-6%	-25%
